Assay results from paper PMC12864922, “TDP-43 directly inhibits mRNA accumulation in neurites through modulation of mRNA stability”.
Whole data set: some 9,900 sequences, median “r (bound/input frequency ratio)” near 0.7, cut for the highest 2% near 6.5. For the sample, the highest values were picked, then their nearest neighbours and some sequences at random.

B1: ENSMUSG00000032194.238|Kank2 (ssRNA)
RNA: GGGAGUUCUACAGUCCGACGAUCGCUUCGAUAUCCGCAUGCUAAAACCUCAGCAGGGCAGCAUUGAGACUCAUGGACUAAAGGAAAGUGUUCACUCUUCUAGACAAGUGGGUCUCUUGGUUUGAUGGAGUCUUACUCCGCUUGAGUUUUGUAGAAGGGGUUUGUCUAAGGCAUAGAGGCUUGGUUGGCAUAAGAAAAUAAGAUGGACAGAUGGAUGGGUGGAUGGAUGGAUGGCUGAUUGAGUGGGUGGGUGGGUGGAUGGAUGCAUAAAUGAAUAGAUGGAUGGAUGAAUGAACAGAUAGAUCUCUUGCGGUCGCACUAGUGUGGAAUUCUCGGGUGUCAAGG
B2: ENSMUSG00000028439.2|Fam219a|50:54;256:260 (ssRNA)
RNA: GGGAGUUCUACAGUCCGACGAUCGCUUCGAUAUCCGCAUGCUAGACGAGGACCUAGAUCUCAUCCCCCCCAAGUCUGUGAACCCCACCUGCAACACAUGUCAGGCCACUUCCUCCACCGCCUGCCACAUUCAGUAGUGGGCGGGGUCGCCGCGGUGCACGGGGCGCUGACCUGGGCCCGGUGGGAUGCAGCAGGAGAGACCCCUACCCUGCUGGUCCACUGGUCCCCAGCCCCGCGCCUCUUAGAGCCGCCAACCUCGUAACAGUCAUUGCUUCCUCCUAUGGUAGGACGUGUACCUCACACACUCUUGCGGUCGCACUAGUGUGGAAUUCUCGGGUGUCAAGG
B3: ENSMUSG00000058297.541|Spock2|207:211 (ssRNA)
RNA: GGGAGUUCUACAGUCCGACGAUCGCUUCGAUAUCCGCAUGCUAUUUUGAUAUCGGCUCCCCAAAGCCCAAGCCCACAGCCCUAGGAGAGAACCAGGGGCCCAUCUUUGACACCUGGGCCAUCACGAGCCCUCCCGCCUGCAGUUGUCCUAGGGAAAGACCUGGGGGUGCAAAAGGAGAUUCAAGACAUCCGUACCAAGUCAGGCAGAGCUACCCGCUUCUCAGCCCGUGUCCCACUUAAAACCGUCCGAACACAAAUCACUGAGCUUAGAGUUAAACAUUGUGGUCAAGUGCUUGGGUUCCGUCUCUUGCGGUCGCACUAGUGUGGAAUUCUCGGGUGUCAAGG
B4: ENSMUSG00000058297.519|Spock2 (ssRNA)
RNA: GGGAGUUCUACAGUCCGACGAUCGCUUCGAUAUCCGCAUGCUACACAGGAGUCGUGACCACGUGUGAUGGGUGGGCACAGGUCUGCCUUGCUCCAGCCCCCUCCCUUGGUUUCUGUUGGUACCCAUUUGGCUUUUAUCUGCUUUCUGCUUCACCACUAAGUGCGUAGGUGGGGUCUUUUGAUAUCGGCUCCCCAAAGCCCAAGCCCACAGCCCUAGGAGAGAACCAGGGGCCCAUCUUUGACACCUGGGCCAUCACGAGCCCUCCCGCCUGCAGUUGUCCUAGGGAAAGACCUGGGGGUGCAACUCUUGCGGUCGCACUAGUGUGGAAUUCUCGGGUGUCAAGG
B5: ENSMUSG00000061578.447|Ksr2 (ssRNA)
RNA: GGGAGUUCUACAGUCCGACGAUCGCUUCGAUAUCCGCAUGCUAUUUCAGAGGGGAUAGUUCCUUCUAACCUUGUACUGGGACAUCAUCUAUGUCCCCAUCCCCAGAGCUGAAUUAGAGACACCAAGUAGCCUCUUGGGUUGUUUUGUGGGGUGUUCCCCUUGCUGGUCAAAGGAGUGGAAAGCCACCUUGCUGUAAAUGCUCUUGUUUUCUGUAGCAAUCUUGAACUCUUUUUUUUUUUUGUUCGUUUGUUUGUUUGUUUGUUUGUUUGUUUUUUCAAGACAGGGUUUUUCUGUAUAGCCCUGCUCUUGCGGUCGCACUAGUGUGGAAUUCUCGGGUGUCAAGG
B6: ENSMUSG00000031028.308|Tub (ssRNA)
RNA: GGGAGUUCUACAGUCCGACGAUCGCUUCGAUAUCCGCAUGCUAGAACCCUCAGCGAGGUAGCCUUUGUUUACAGUCUAGUUUCUAGAGGGCAGUAGGACUUCCAUGCUGGGGCUGGCCUAUCUCCUGAUGAAAGAUUACAGUGCCAUCUCCUUCCCAUAGUUCUGUGUCUGCCCUCCCUCCCUGACUUUAUAGGGAGAAAUCUCCUGACAUUAGAGGUGAUAGAAACCAGAGCUUUAGUCUAGUCAGGCUGUUUCUCUGGGUUGACAAGUUUAAGGUUGAACAGGCUGAUUUCUGGAAUCUCACUCUUGCGGUCGCACUAGUGUGGAAUUCUCGGGUGUCAAGG
B7: ENSMUSG00000029028.135|Lrrc47 (ssRNA)
RNA: GGGAGUUCUACAGUCCGACGAUCGCUUCGAUAUCCGCAUGCUAAGGCAUUCUAUUGAACAGUAUUUAUUUUUCUACAACAUGUUAAUAGAAUUUUUUUUUAAAUCAGCUGUGCAUAGACAGUUGAGAACAUCAUGUUGUGAGUGUAAUCUUCUUAGAGCUUGUUUCCAGGCACCGUGCUGCCGCCAUGCUCCCAGGGCAGCAUCUGCCUUCCACGGCUGUGCUUGGAACUGUAGUGCUGGUCGUUGUUGGCACAUCUGCGCCUUGGCCAAGGAAGUUAUCUAUGUCCGUGUAGUCCUUUGUAGCUCUUGCGGUCGCACUAGUGUGGAAUUCUCGGGUGUCAAGG
B8: ENSMUSG00000031028.662|Tub (ssRNA)
RNA: GGGAGUUCUACAGUCCGACGAUCGCUUCGAUAUCCGCAUGCUACUGGACCCCAUACUGGUGACCAGCUUGGUGAGGACAGGCAAAAUUUCUCUAGCUGAGAGCACACUUAGCCAGUUUUCACGCCUAGAACAUAUAUGUCGAUUUGCACAUGAUUGUCUUUUCCUAUUUUGGAGUGGUCAGACAUUUUAUUUUUGUUCAAAAUUAUCUGGAGUUUUAGACAAACUUGCAAAACUGUGCUUUUAUUAAGUGACUUUUUGAAUAAACUUUUUGGUAUUCUGAAGCAAAUGUAUUUAUUUAUUGGUCUCUUGCGGUCGCACUAGUGUGGAAUUCUCGGGUGUCAAGG
B9: ENSMUSG00000028439.183|Fam219a|6:10;12:28;30:47;57:64 (ssRNA)
RNA: GGGAGUUCUACAGUCCGACGAUCGCUUCGAUAUCCGCAUGCUAUGUGCCACACCCACACACAUACACACACCCACACACACACACACACAUGUACCCGACACACACAUGAGCCUAUCUGUCCAGGGAACCAGAUUGGUGUCCGAGAUGAGGAAAUGGCUGUGGCCUGGGAAAUCAGUGAGAGGCCGCUUGGGAAUGAGAAUGCAGUGGACUGAAAGCACAGCCUGGCCAUCUGGAACCUGGGUUCUGGUCCCAGCCUCGGCAUUCUCCCUGAGCUCCUAAGCAAUUCCCAGGCUUCUCUAGGGCUCUUGCGGUCGCACUAGUGUGGAAUUCUCGGGUGUCAAGG
B10: ENSMUSG00000028439.181|Fam219a|7:16;18:22;24:40;42:59;69:76 (ssRNA)
RNA: GGGAGUUCUACAGUCCGACGAUCGCUUCGAUAUCCGCAUGCUAUGUGCCACACACACACCCACACCCACACACAUACACACACCCACACACACACACACACAUGUACCCGACACACACAUGAGCCUAUCUGUCCAGGGAACCAGAUUGGUGUCCGAGAUGAGGAAAUGGCUGUGGCCUGGGAAAUCAGUGAGAGGCCGCUUGGGAAUGAGAAUGCAGUGGACUGAAAGCACAGCCUGGCCAUCUGGAACCUGGGUUCUGGUCCCAGCCUCGGCAUUCUCCCUGAGCUCCUAAGCAAUUCCCAGCUCUUGCGGUCGCACUAGUGUGGAAUUCUCGGGUGUCAAGG
B11: ENSMUSG00000028439.181|Fam219a (ssRNA)
RNA: GGGAGUUCUACAGUCCGACGAUCGCUUCGAUAUCCGCAUGCUAUGUGCCUGUGUGUGUGCGUGUGCGUGUGUGUAUGUGUGUGCGUGUGUGUGUGUGUGUGUUGUACCCGAGUGUGUGUUGAGCCUAUCUGUCCAGGGAACCAGAUUGGUGUCCGAGAUGAGGAAAUGGCUGUGGCCUGGGAAAUCAGUGAGAGGCCGCUUGGGAAUGAGAAUGCAGUGGACUGAAAGCACAGCCUGGCCAUCUGGAACCUGGGUUCUGGUCCCAGCCUCGGCAUUCUCCCUGAGCUCCUAAGCAAUUCCCAGCUCUUGCGGUCGCACUAGUGUGGAAUUCUCGGGUGUCAAGG
B12: ENSMUSG00000028439.182|Fam219a (ssRNA)
RNA: GGGAGUUCUACAGUCCGACGAUCGCUUCGAUAUCCGCAUGCUAUGUGUGUGUGCGUGUGCGUGUGUGUAUGUGUGUGCGUGUGUGUGUGUGUGUGUUGUACCCGAGUGUGUGUUGAGCCUAUCUGUCCAGGGAACCAGAUUGGUGUCCGAGAUGAGGAAAUGGCUGUGGCCUGGGAAAUCAGUGAGAGGCCGCUUGGGAAUGAGAAUGCAGUGGACUGAAAGCACAGCCUGGCCAUCUGGAACCUGGGUUCUGGUCCCAGCCUCGGCAUUCUCCCUGAGCUCCUAAGCAAUUCCCAGGCUUCUCUCUUGCGGUCGCACUAGUGUGGAAUUCUCGGGUGUCAAGG
B13: ENSMUSG00000028439.182|Fam219a|1:10;12:16;18:34;36:53;63:70 (ssRNA)
RNA: GGGAGUUCUACAGUCCGACGAUCGCUUCGAUAUCCGCAUGCUAACACACACACCCACACCCACACACAUACACACACCCACACACACACACACACAUGUACCCGACACACACAUGAGCCUAUCUGUCCAGGGAACCAGAUUGGUGUCCGAGAUGAGGAAAUGGCUGUGGCCUGGGAAAUCAGUGAGAGGCCGCUUGGGAAUGAGAAUGCAGUGGACUGAAAGCACAGCCUGGCCAUCUGGAACCUGGGUUCUGGUCCCAGCCUCGGCAUUCUCCCUGAGCUCCUAAGCAAUUCCCAGGCUUCUCUCUUGCGGUCGCACUAGUGUGGAAUUCUCGGGUGUCAAGG
B14: ENSMUSG00000028439.183|Fam219a (ssRNA)
RNA: GGGAGUUCUACAGUCCGACGAUCGCUUCGAUAUCCGCAUGCUAUGUGCGUGUGCGUGUGUGUAUGUGUGUGCGUGUGUGUGUGUGUGUGUUGUACCCGAGUGUGUGUUGAGCCUAUCUGUCCAGGGAACCAGAUUGGUGUCCGAGAUGAGGAAAUGGCUGUGGCCUGGGAAAUCAGUGAGAGGCCGCUUGGGAAUGAGAAUGCAGUGGACUGAAAGCACAGCCUGGCCAUCUGGAACCUGGGUUCUGGUCCCAGCCUCGGCAUUCUCCCUGAGCUCCUAAGCAAUUCCCAGGCUUCUCUAGGGCUCUUGCGGUCGCACUAGUGUGGAAUUCUCGGGUGUCAAGG

Molecular target: TDP-43 (Homo sapiens, UniProt Q13148 1-414)
Sequence (Q13148 whole entry): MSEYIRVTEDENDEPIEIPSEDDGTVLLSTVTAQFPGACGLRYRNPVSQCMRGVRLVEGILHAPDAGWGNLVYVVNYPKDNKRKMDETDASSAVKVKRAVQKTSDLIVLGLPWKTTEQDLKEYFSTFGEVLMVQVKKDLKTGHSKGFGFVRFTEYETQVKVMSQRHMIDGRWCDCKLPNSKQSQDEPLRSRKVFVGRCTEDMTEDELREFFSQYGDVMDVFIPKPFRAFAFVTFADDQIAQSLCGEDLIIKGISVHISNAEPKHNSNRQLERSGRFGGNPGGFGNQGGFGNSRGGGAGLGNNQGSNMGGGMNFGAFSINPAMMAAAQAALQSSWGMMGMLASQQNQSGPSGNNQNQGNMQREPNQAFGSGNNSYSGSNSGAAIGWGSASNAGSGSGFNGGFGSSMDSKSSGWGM
Test: RNA Bind-n-Seq with designed 260-mer pool; 25 mM Tris-HCl, 150 mM KCl, 3 mM MgCl2, BSA (printed 500 mg/mL), 20 units/mL SUPERase IN; pH not stated; 500 nM RNA pool, 1 h, 4 C; TDP-43 5, 50, 500 nM; high values mean tight binding
Conditions: protein: recombinant; tags: SBP (GST cleaved off with PreScission; pGEX-GST-SBP)
How it was run: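 For each oligo, R gives binding as its mapped-read-normalized abundance after pulldown divided by its abundance in input. Bead-captured SBP-tagged TDP-43 (5, 50 or 500 nM) was incubated with 500 nM of an in vitro-transcribed 260-nt 3′ UTR oligo pool for 1 h at 4 °C in 25 mM Tris-HCl, 150 mM KCl, 3 mM MgCl2, BSA and SUPERase IN on streptavidin beads. Washed, biotin-eluted RNA was reverse transcribed, PCR-amplified and sequenced.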

In order of falling binding signal:
1. B12  6.82 R (bound/input frequency ratio)
2. B11  6.58 R (bound/input frequency ratio)
3. B14  5.72 R (bound/input frequency ratio)
4. B13  3.29 R (bound/input frequency ratio)
5. B10  3.16 R (bound/input frequency ratio)
6. B5  2.55 R (bound/input frequency ratio)
7. B9  2.29 R (bound/input frequency ratio)
8. B1  0.95 R (bound/input frequency ratio)
9. B4  0.833 R (bound/input frequency ratio)
10. B3  0.821 R (bound/input frequency ratio)
11. B2  0.757 R (bound/input frequency ratio)
12. B7  0.359 R (bound/input frequency ratio)
13. B6  0.194 R (bound/input frequency ratio)
14. B8  0.163 R (bound/input frequency ratio)
